This is an account of results in PubChem BioAssay (Tox21).

The nature of assay [1]: qHTS assay for small molecule agonists of the p53 signaling pathway (AID 651631; calls by dose curve; further: nearly all actives have a fitted effect of over 15% in size). Summed up: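 Read-out is beta-lactamase FRET fluorescence measured 2 h after substrate addition at room temperature, in HCT-116 cells with a p53 response element-driven reporter exposed to compounds for 16 h at 37 °C.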
On the technique in general: In qHTS, concentration-response curves come from the screen itself.

A short description of assay [2]: qHTS assay for small molecules that induce genotoxicity in human embryonic kidney cells expressing luciferase-tagged ATAD5 (AID 651632). Further: nearly all actives have a fitted effect of over 15% in size. Further: potency means the concentration at half of the fitted maximal effect. A digest of the protocol: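 Reporter cells (HEK293T) express luciferase-tagged ATAD5, a protein that accumulates after DNA damage. Treat 16 hr at 37C/5% CO2, add Amplite, wait 30 min at RT, and read luminescence.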
Assay [3] can be described thus: qHTS assay for small molecule agonists of the p53 signaling pathway - cell viability (AID 651633; calls by dose curve;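 further: p53RE-bla HCT reporter cells with a stable beta-lactamase p53 reporter; series mostly up to about 83 µM; nearly all actives have a fitted effect of over 30% in size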). A digest of the protocol: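 p53RE-bla cells were treated with compound for 16 hours at 37 C. Cytotoxicity was then measured as CellTiter-Glo luminescence after 30 min at room temperature.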
Assay [4] can be described thus: qHTS assay for small molecules that induce genotoxicity in human embryonic kidney cells expressing luciferase-tagged ATAD5 - cell viability (AID 651634; calls by dose curve; further: nearly all actives have a fitted effect of over 25% in size). A digest of the protocol: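 Seeding of 2,000 HEK293T ATAD5-luciferase cells per well preceded pin-tool compound transfer. Plates sat 15.5 hr at 37C under 5% CO2, then fluorescence was read after 30 min with CellTiter-Fluor.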

Assay [5] in a line: qHTS assay to test for compound auto fluorescence at 590 nm (red) in HepG2 cells (AID 720674). Summed up:
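Fluorescence at 590 nm emission following 540 nm excitation was recorded from HepG2 wells one hour after compound transfer, with DMSO-only wells as vehicle and Rose Bengal sodium equivalency as the scale.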

Assay [6] can be described thus: qHTS assay to test for compound auto fluorescence at 535 nm (green) in HepG2 cells (AID 720675).
Assay [7] in a line: qHTS assay to test for compound auto fluorescence at 460 nm (blue) in HEK293 cells (AID 720678). Summed up: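 After cell attachment (4-5 hr, 37C), compounds were pinned onto HEK293 monolayers in 10% dialyzed FBS medium. The blue channel (405/460 nm) was read following overnight culture. Equivalency was calculated against triamterene.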
Assay [8] in a line: qHTS assay to test for compound auto fluorescence at 590 nm (red) in HEK293 cells (AID 720679). Summed up: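 Plates of HEK293 cells (10% dialyzed FBS) are treated with 23 nL compound or DMSO vehicle after a 4-5 hr attachment period, incubated overnight at 37C, and read for red fluorescence at 540/590nm.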
Assay [9] is described as follows: qHTS assay for small molecule disruptors of the mitochondrial membrane potential - cell viability (AID 720634; calls by dose curve;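 further: human HepG2 liver cancer cells; series mostly up to about 83 µM; nearly all actives have a fitted effect of over 20% in size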). A digest of the protocol: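 Measuring cytotoxicity alongside mitochondrial potential, the screen quantified ATP by luminescence in HepG2 cells after 1 hr compound incubation and a 30 min room-temperature CellTiter-Glo step.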
A short description of assay [10]: qHTS assay for small molecule disruptors of the mitochondrial membrane potential (AID 720635). Summed up: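 HepG2 cells exposed to compound 1 hr at 37C, then Mito-MPS dye 30 min. Ratio read of aggregate (540/590 nm) versus monomer (490/535 nm) fluorescence.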

Unmarked numbers belong to inactive results. Inconclusive results are not listed. Active and inactive are the calls of the source. Unless noted, the call rests on the fitted dose curve; in most records, active means well fitted curve in the direction sought with a large enough effect in the repeat runs; inconclusive means weak or mixed curves; inactive means no such curve, though single readings can be large; an effect the other way counts as inactive or inconclusive.
On the % scale 0 is the no-effect control and ±100 the full control effect.

Regarding `COc1ccc(-c2cc(=O)c3c(O)cc(O[C@@H]4O[C@H](CO[C@@H]5O[C@@H](C)[C@H](O)[C@@H](O)[C@H]5O)[C@@H](O)[C@H](O)[C@H]4O)cc3o2)cc1O`, the molecule was classed as inactive in assay [1], in assay [3], in assay [5], in [6], in assay [7] and in assay [8]. The Potency result in [2] and in assay [4] was “inactive” throughout.
Take `CCCCCCN`: the result in assay [1], in [3], in assay [9], in assay [5], in [6] and in assay [7] was inactive. Moreover, the result in assay [8] was inactive. Also, the Potency entry in assay [4] was “inactive”.
With `N[C@@H](CCC(=O)Nc1ccc([N+](=O)[O-])cc1)C(=O)O`, the call in assay [1], in assay [3], in assay [9], in assay [5], in assay [6] and in assay [7] was inactive. Moreover, in assay [8], the molecule was called inactive. Further, the Potency result in [4] was “inactive”.
For `Cc1ccc(C=O)cc1C`, the molecule was classed as inactive in assay [1], in [3], in assay [9], in [5], in assay [6] and in [7]. Moreover, in [8], the outcome was inactive. Also, the Potency entry in [4] and in assay [10] was “inactive” throughout.
Regarding `CO[C@@H]1[C@@H](OC(N)=O)[C@@H](O)[C@H](Oc2ccc3c(O)c(NC(=O)c4ccc(O)c(CC=C(C)C)c4)c(=O)oc3c2C)OC1(C)C`, the outcome in assay [1], in [3] and in [9] was inactive. Besides, the Potency entry in assay [4] was “inactive”. For the same molecule, in assay [5], the fluorescence, relative to Rose Bengal was -0.195% [at 18.6 µM]. Also, the fluorescence, % of fluorescein control in assay [6] was -0.0594% [at 18.6 µM]. Further, in assay [7], the fluorescence, % of triamterene was 0.0216% [at 18.6 µM]. Also, the fluorescence, % of fluorescent control in [8] was 0.173% [at 18.6 µM].
As for `CCCC/C=C/C=C\C=O`, the molecule was called inactive in assay [1], in assay [3], in assay [9], in assay [5], in [6] and in assay [7]. Also, in assay [8], the result was inactive. Also, the Potency entry in assay [2] and in assay [4] was “inactive” throughout.
Consider `CC(=O)Nc1ccc(S(=O)(=O)Nc2ccc([N+](=O)[O-])cc2)cc1`, for which the outcome in assay [1], in [3], in assay [9], in assay [5], in assay [6] and in [7] was inactive. In addition, in [8], the molecule was classed as inactive. The Potency result in assay [2] was “inactive”.
On to `CC(C)(C)NC(N)=O`, for which the result in [1], in assay [3], in assay [5], in assay [6], in assay [7] and in [8] was inactive. Besides, the Potency result in assay [4] is “inactive”.
On to `Nc1ncnc(Nc2ccccc2)n1`, for which the Potency result in [2], in assay [4] and in assay [10] was “inactive” throughout. Also, the molecule was classed as inactive in assay [3], in assay [9], in [5], in assay [6], in [7] and in assay [8].
On to `CN(C)CCOCCO`, for which the Potency result in assay [2], in assay [4] and in [10] was “inactive” each time. In addition, the outcome in assay [3], in assay [9], in [5], in assay [6], in assay [7] and in [8] was inactive.
As for `CC(CO)c1ccccc1` (configuration not stated), the Potency entry in assay [2], in assay [4] and in assay [10] was “inactive” each time. Also, the result in [3], in [9], in assay [5], in assay [6], in assay [7] and in [8] was inactive.
Regarding `CC(=O)NCCCCCC(=O)O`, the Potency entry in assay [2], in [4] and in [10] was “inactive” each time. For the same molecule, the molecule was called inactive in assay [3], in assay [9], in [5], in assay [6], in assay [7] and in assay [8].
`CC(C)NCC(O)COc1cccc2[nH]ccc12` (configuration not stated): the call in [1], in assay [3], in assay [9], in assay [5], in assay [6] and in [7] was inactive. In addition, the molecule was called inactive in [8]. Moreover, the Potency result in assay [10] was “inactive”.
`CC(=O)CCCCn1c(=O)c2c(ncn2C)n(C)c1=O`: the Potency entry in [2], in assay [4] and in assay [10] was “inactive” each time. Besides, the call in assay [3] and in [9] was inactive. Further, the fluorescence, relative to Rose Bengal in assay [5] is 0.0631% [at 18.6 µM]. For the same molecule, the fluorescence, % of fluorescein control in assay [6] was -0.15% [at 18.6 µM]. Further, in [7], the fluorescence, % of triamterene was 0.0666% [at 18.6 µM]. Besides, the fluorescence, % of fluorescent control in [8] was -0.0868% [at 18.6 µM].
On to `O=C(O)CCSSCCC(=O)O`, for which the Potency result in assay [2] and in assay [4] was “inactive” in each case. Further, the call in [3], in [9], in [5], in [6], in assay [7] and in assay [8] was inactive.
Take `CC1(CO)CN(c2ccccc2)NC1=O` (configuration not stated): the Potency entry in [2], in assay [4] and in [10] was “inactive” in each case. For the same molecule, the result in assay [3], in assay [9], in assay [5], in assay [6], in assay [7] and in assay [8] was inactive.
For the molecule `CC1=C(C(=O)O)N2C(=O)[C@@H](NC(=O)[C@H](N)c3ccc(O)cc3)[C@H]2SC1`, the Potency entry in assay [2], in assay [4] and in assay [10] was “inactive” in each case. Besides, the outcome in [3] and in [9] was inactive. Further, the fluorescence, relative to Rose Bengal in assay [5] was 0.188% [at 18.6 µM]. The fluorescence, % of fluorescein control in [6] was -0.0034% [at 18.6 µM]. For the same molecule, the fluorescence, % of triamterene in assay [7] was 0.187% [at 18.6 µM]. In addition, in assay [8], the fluorescence, % of fluorescent control was -0.165% [at 18.6 µM].
With `CC(CC=O)CCCC(C)(C)O` (configuration not stated), the Potency result in [2], in [4] and in assay [10] was “inactive” in each case. Besides, the result in [3], in assay [9], in [5], in assay [6], in assay [7] and in assay [8] was inactive.
Take `O=C(O)c1ccc(Cl)cc1Cl`: the Potency result in assay [2], in assay [4] and in [10] was “inactive” throughout. The call in assay [3], in [9], in assay [5], in assay [6], in [7] and in assay [8] was inactive.
As to `COC(=O)c1ccccc1C(=O)c1ccc(OCCN2CCCCC2)cc1`, the Potency result in [2], in [4] and in assay [10] was “inactive” in each case. For the same molecule, the outcome in assay [3], in assay [9], in assay [5], in [6], in assay [7] and in assay [8] was inactive.
As for `CCOC(=O)/C=C/c1ccccc1`, the Potency entry in assay [2], in assay [4] and in assay [10] was “inactive” each time. Further, the molecule was classed as inactive in [3], in assay [9], in [5], in assay [6], in assay [7] and in assay [8].
`O=C(CCNNC(=O)c1ccncc1)NCc1ccccc1`: the Potency result in [2], in [4] and in assay [10] was “inactive” each time. The molecule was classed as inactive in assay [3], in assay [9], in [5], in [6], in [7] and in assay [8].
Consider `CC(=O)c1sc(C)nc1C`, for which the Potency result in assay [2], in [4] and in assay [10] was “inactive” each time. The outcome in assay [3], in [9], in [5], in [6], in [7] and in assay [8] was inactive.
In the case of `c1ccc2c(c1)ccc1c3ccccc3ccc21`, the Potency in assay [2] was 881 nM (active). Moreover, the call in assay [3], in assay [9], in assay [5], in assay [6], in [7] and in assay [8] was inactive. The Potency entry in assay [4] and in assay [10] was “inactive” in each case.
